Results as given in PubChem BioAssay (NCI).
This is part of a sample that, as a whole, favours compounds with a hit. Of some 79,000 tested, about 15% had one in any assay. Values without a mark were called inactive. Active and inactive are the calls of the source. Cut-off read from the data, not from the text of the source: active = growth inhibition above about 70%; inactive = the rest.

Columns and labels:
[1] = NCI Yeast Anticancer Drug Screen. Data for the rad50 strain (AID 155);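 note: 0% = growth of vehicle-only cultures of the same strain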; conditions: S. cerevisiae rad50 strain growth inhibition; at 50.0 µM; hits give high values
How it was run: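 Cells are treated with compound, grown, and their growth is then scored against vehicle-only cultures of the same repair-deficient yeast strain.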

[2] = NCI Yeast Anticancer Drug Screen. Data for the mec2-1 strain (AID 157); conditions: S. cerevisiae mec2-1 strain, at 50.0 µM, hits give high values
How it was run: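 mec2-1 yeast strain, carrying an alteration in DNA damage repair or cell cycle control, was exposed to compounds; growth inhibition was measured relative to vehicle-treated controls.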

[3] = NCI Yeast Anticancer Drug Screen. Data for the sgs1 mgt1 strain (AID 161);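 note: 0% = growth of cultures given vehicle only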; conditions: S. cerevisiae sgs1 mgt1 strain, at 50.0 µM, hits give high values
How it was run: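 Percent growth inhibition was derived by comparing compound-exposed mutant yeast with vehicle-exposed cultures. The strain carries alterations in DNA damage repair.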

[4] = NCI Yeast Anticancer Drug Screen. Data for the cln2 rad14 strain (AID 165);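 note: 0% = growth equal to vehicle treated cultures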; conditions: S. cerevisiae cln2 rad14 strain, at 50.0 µM, hits give high values
How it was run: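 Yeast carrying cln2 and rad14 alterations (cell cycle control and DNA damage repair) were exposed to compounds. Growth inhibition was measured against vehicle-treated controls.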

[5] = NCI Yeast Anticancer Drug Screen. Data for the bub3 strain (AID 167); conditions: S. cerevisiae bub3 mutant strain, at 50.0 µM, hits give high values
How it was run: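 Part of a panel of yeast mutants defective in DNA damage repair or cell cycle regulation. Each strain is grown with compound, and inhibition is calculated relative to solvent-treated cultures.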

[6] = NCI Yeast Anticancer Drug Screen. Data for the mlh1 rad18 strain (AID 175); conditions: S. cerevisiae mlh1 rad18 strain growth inhibition; at 50.0 µM; hits give high values
How it was run: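 Growth inhibition of the yeast strain was measured after compound exposure and expressed relative to vehicle-treated controls. The strain carries defined defects in DNA damage repair.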

Compound	growth inhibition [1]	growth inhibition [2]	growth inhibition [3]	growth inhibition [4]	growth inhibition [5]	growth inhibition [6]
O=C1NN=CN2C(=O)CCC12 (stereo not given)	26.4%	3.45%	14.3%	4.15%	14.4%	-3.4%
CCOc1ccc(C(=O)C=O)cc1	11.6%	-5.65%	11.4%	-0.7%	9.55%	27.2%
COc1ccc2c(c1)C1c3ccccc3CCN1CCC2 (stereo not given)	20.8%	20.9%	-23.1%	24.1%	-8.4%	6%
O=C(Cl)c1cc(-c2ccccc2)nc2c(Cl)cccc12	46.1%	39.4%	43%	39.1%	40.5%	38%
CC(=O)Oc1ccc(C2COc3cc(OC(C)=O)c(OC(C)=O)cc3C2)cc1 (stereo not given)	21.2%	31.6%	43%	9.4%	49.6%	37.5%
CC(C)(CCN(CC(=O)O)CC(=O)O)[N+](=O)[O-]	-16.1%	-3.1%	3.65%	-69.8%	6.05%	-21.5%
c1ccc2c(c1)C(=C1c3ccccc3-c3ccccc31)c1ccccc1-2	-6.4%	-18.1%	-0.3%	-34.8%	6.85%	-2.1%
Cn1c(=O)c2c(nc(CCCCCCCCc3nc4c(c(=O)n(C)c(=O)n4C)n3C)n2C)n(C)c1=O	-7.5%	19.9%	-24.8%	-45%	-14.8%	-14.7%
O=C1CCC(c2n[nH]c(=S)o2)N1 (stereo not given)	-2.8%	22.7%	9.05%	-6.65%	13.2%	4.75%
CCCC(O)c1ccccc1 (stereo not given)	31.2%	35.8%	-9.65%	5.3%	3.7%	18.9%
Cc1ccc2c(c1)C(C)(C)C(C)C2(C)C (stereo not given)	-3.05%	-8.2%	-13.8%	-19.9%	9.25%	21.3%
C[C@]12CCC(=O)O[C@@H]1CC[C@@H]1[C@@H]2CC[C@]2(C)[C@@H](O)CC[C@@H]12	20.9%	14%	42.3%	32.5%	27.2%	23.1%
FC(F)(F)C(c1ccc(Cl)cc1)c1ccc(Cl)cc1	42.6%	28.8%	40.6%	34.5%	5.95%	30.6%
CCCC(=O)OCC(O)CO (stereo not given)	12.2%	1.5%	1.3%	18.5%	4.1%	18.6%
NC(CO)C(O)C(O)C(O)CO (stereo not given)	6.8%	4.5%	3.35%	6.7%	2.35%	-0.45%
COc1ccc2c(c1)C(=O)C1CC(=O)CCC21 (stereo not given)	-6.45%	-10.4%	-8.9%	-21.8%	-30.6%	-8.9%
CCCCCCCCCCCCCC(=O)Cl	-52.4%	-4%	-47.2%	-39.9%	-65.5%	-104%
O=C(O)/C(Cl)=C(\Cl)C(=O)NC1C2CC3CC(C2)CC1C3 (stereo not given)	14.4%	10.3%	13.8%	28.8%	3.6%	19.6%
O=C(NCN1CCOCC1)Nc1ccc(Cl)cc1	-13.4%	8.5%	-4.8%	-22.3%	8.75%	-3.25%
CCOC(=O)C1=CC(C)(C(=O)OCC)Nc2c(nc(N)[nH]c2=O)N1 (stereo not given)	-42.5%	-12.9%	-8.35%	4.35%	-35.3%	-19.9%

Compound	growth inhibition [1]	growth inhibition [2]	growth inhibition [3]	growth inhibition [4]	growth inhibition [5]	growth inhibition [6]
c1ccc(C2=C([P+](c3ccccc3)(c3ccccc3)c3ccccc3)CCO2)cc1	99% (active)	99.1% (active)	98.7% (active)	98.2% (active)	98.3% (active)	98.8% (active)
Cc1ccc(SSCC(O)C(O)CSSc2ccc(C)cc2)cc1 (stereo not given)	11.6%	-18.6%	-30.6%	21.8%	-5.6%	10.1%
CC(C)(C)N1CC(C(O)c2ccccc2)C1c1ccccc1 (stereo not given)	-8.05%	0.25%	-17.2%	-13.6%	-11.4%	-2.5%
CC(C)(C)C(=O)O[C@H]1C=C[C@@H](O)[C@@H]2[C@H]1[C@@H]1C=C[C@H]2C1	28.1%	41.6%	66.8%	11.6%	55.9%	53.5%
CC(C)NC(=O)OCc1c(COC(=O)NC(C)C)c2n(c1-c1ccc(Cl)c(Cl)c1)CCS2(=O)=O	-0.5%	2.2%	4.5%	-36.1%	-1.95%	8.15%
Cc1ccc(S(=O)(=O)Nc2ccc([N+](=O)[O-])cc2[N+](=O)[O-])cc1	17.5%	15.3%	-1.65%	9.85%	1.15%	17.8%
CCOC(=O)/C=C\SCCC(=O)O	10.1%	11.1%	15.8%	25.9%	27.1%	41.9%
COc1ccccc1N1C(=O)C2c3[nH]c4ccccc4c3C3CCC(C(C)(C)C)CC3C2C1=O (stereo not given)	17.8%	-11.3%	-4.2%	-12.2%	-16.2%	5.5%
CN(CC(=O)NC(=O)c1ccccc1)c1ccccc1	4%	-2%	8.85%	-0.75%	11%	3.2%
CC(=O)c1c(C)c(C)c(=O)n(C/C=C(\C)CCC=C(C)C)c1O	98% (active)	99% (active)	98.7% (active)	97.4% (active)	98.3% (active)	98.1% (active)
CN1C(=O)N/C(=C\c2ccc(S(=O)(=O)N/N=C\C(O)C(O)C(O)CO)cc2)C1=O (stereo not given)	-25.4%	-15%	-22.9%	4.15%	-39.1%	-35%
CC/C(CC(C)CC)=N\O (stereo not given)	-17.4%	-18.2%	-23.4%	12.5%	-4.55%	-5.75%
O=c1[nH]cc(Nc2ccccc2)c(=O)[nH]1	-1.1%	2.35%	4.95%	-35.2%	-29.6%	-9.65%
CCOC(=O)c1ccc(N(C=O)CCC(OCC)OCC)cc1	-2.25%	-5.75%	4.35%	-49.4%	17.9%	-0.3%
O=C(C[n+]1cccc(Br)c1)c1ccc(F)cc1	16.1%	19.9%	9.6%	21.4%	3.35%	10.2%
Cc1ccc(-c2cs/c(=N\N=C3/CSC(=O)N3Cc3ccccc3)n2-c2cccc(C)c2)cc1	24.4%	1.2%	-11.2%	-4.3%	4.1%	22.2%
CC(=O)Nc1cc([N+](=O)[O-])ccc1CC(O)c1ccccc1 (stereo not given)	-2.25%	-17.1%	-4.1%	-15.5%	-1%	-16.4%
CN1CCCc2cccc(NC(=O)C3CCCNC3=O)c21 (stereo not given)	-15.3%	1.35%	-2.3%	-32.8%	6.55%	9.75%
CC1CCC2N(C1)CC1C3(O)CC4(O)C(CCC5C(=O)C(O)CCC54C)C3(O)CC(O)C1(O)C2(C)O (stereo not given)	5.5%	-26.9%	-10.8%	10.9%	-9.1%	-7.7%
CC(=O)C1CCC2C3CC=C4CC(O)CCC4(C)C3CCC12C (stereo not given)	26.4%	18.4%	23.8%	45.3%	37%	46.6%
